D1 ag: Allosteric Agonists of the Human D1 Dopamine Receptor: qHTS | HEK293 T-REx D1 cells, calcium flux, agonist mode | AID 504660, 2011 | 360,000 tested, 1% active | activation, % at 2 µM
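Inducible HEK293 T-REx D1 cells, force-coupled to calcium signalling, were plated at 4000 cells/well with tetracycline and held overnight at 30 C. After no-wash calcium dye loading, compound-evoked calcium rise over 180 s flagged agonists.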
TRHR PAM: qHTS for Small Molecule Agonists and Allosteric Enhancers of Human TRH Receptor: Primary Screen for Enhancers; Thyrotropin-releasing hormone receptor (Homo sapiens), P34981; TRHR cells, fluo-8 calcium fluorescence, EC20 TRH enhancement; enhancement, % at 2 µM; 360,000 tested, 0.66% active; in the data active = enhancement above about 30%
Target sequence (P34981 whole entry, looked up): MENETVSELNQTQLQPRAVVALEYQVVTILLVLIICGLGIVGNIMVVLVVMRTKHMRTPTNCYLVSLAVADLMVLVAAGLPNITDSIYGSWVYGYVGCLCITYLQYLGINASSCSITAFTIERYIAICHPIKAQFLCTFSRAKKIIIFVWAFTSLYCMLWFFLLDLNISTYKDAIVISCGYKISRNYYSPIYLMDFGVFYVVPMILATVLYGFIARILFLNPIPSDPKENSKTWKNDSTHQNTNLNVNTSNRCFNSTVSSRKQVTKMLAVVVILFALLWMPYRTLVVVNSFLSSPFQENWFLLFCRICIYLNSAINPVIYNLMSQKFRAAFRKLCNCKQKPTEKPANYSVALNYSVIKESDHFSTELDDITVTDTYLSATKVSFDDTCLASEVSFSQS
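TRHR-expressing cells loaded with fluo-8 calcium dye were read kinetically (ex 480/em 530) during compound addition, then stimulated with an EC20 of TRH (10 nM final). Enhancement of the Gq-mediated intracellular calcium response was scored.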
TRHR agonist: qHTS for Small Molecule Agonists and Allosteric Enhancers of Human TRH Receptor: Primary Screen for Agonists | Thyrotropin-releasing hormone receptor (Homo sapiens), P34981 | TRHR cells, calcium flux fluo-8, FDSS agonist mode | activation, % at 2 µM | 360,000 tested, 0.18% active | AID 493084, 2011
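TRHR-expressing cells, plated overnight in medium with 10% serum, were loaded with fluo-8 calcium dye at room temperature. After a 10 s baseline, library compound was pin-added and calcium release was recorded kinetically (ex 480/em 530) as agonist response.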
D1 potentiator: Potentiators of Human D1 Dopamine Receptor: qHTS. D(1A) dopamine receptor (Homo sapiens), P21728. HEK293 TREx D1 cells, calcium flux, dopamine EC20 potentiation. potentiation, % at 10 µM. 360,000 tested, 0.036% active. AID 504651, 2011; in the data active = potentiation above about 30%
D1 antagonist: Antagonist of Human D 1 Dopamine Receptor: qHTS; activity change, negative = inhibition, % at 10 µM; AID 504652, 2011; HEK293 TREx D1 cells, calcium flux, dopamine EC80; stronger effect = lower value; 360,000 tested, 3.2% active; in the data active = activity change below about -30%
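Calcium flux readout: force-coupled, inducible Hek293 Trex D1 line, cells induced overnight at 30 C with tetracycline, dye-loaded 30–90 min at RT. Antagonism scored against EC80 dopamine challenge given 180 s after compound.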
Each line names hits and unclear results; the compound was inactive in the other large screens. Rows were chosen to be rich in hits. Some 4.7% of all compounds tested hit in one or more screens of this group. Cut-off read from the data, not from the text of the source, unless noted: active = activation above about 30%; inactive = the rest.

Cc1c(NC(=O)c2cc(-n3cnnc3)ccc2Cl)cccc1-c1nc2ccccc2s1	D1 antagonist -39.5
C=COCCNC(=O)Nc1ccc(Cl)c(Cl)c1	D1 ag 46.8, D1 antagonist -56.7
COc1ccc(Nc2ncc3c(n2)CCN(Cc2cccc(F)c2F)C3)c(OC)c1	none
O=C(O)c1ccc(COc2ccccc2/C=C2\NC(=O)N(Cc3ccc(F)cc3)C2=O)cc1	D1 antagonist -33.3
Cc1ccc(-c2cc(C(=O)N3CCN(S(=O)(=O)c4ccc(Br)cc4)CC3)[nH]n2)c(C)c1	none
COc1ccccc1-c1nc(SCC(=O)c2ccc(Cl)cc2)n[nH]1	none
CCOC(=O)N1CCN(C(=S)NC2CCCC2)CC1	TRHR PAM 33
CCC(CC)C(=O)Nc1ccc(Sc2ccc([N+](=O)[O-])cc2)cc1	D1 ag 31.5, D1 antagonist -34.7
Cc1ccc(C)c(S(=O)(=O)NCC(c2ccco2)S(=O)(=O)c2ccc(F)cc2)c1 (stereo unspecified)	none (no result: D1 antagonist)
COc1ccc(NC(=S)NC2CC3CCC(C2)N3Cc2ccco2)cc1 (stereo unspecified)	D1 antagonist -64.2
COc1ccc(CCNC(=O)C(=O)NCC2OCCN2S(=O)(=O)c2ccc3c(c2)OCCO3)cc1OC (stereo unspecified)	D1 antagonist -74.8
Cc1ccc2occ(/C=N/NC(=O)c3ccncc3)c(=O)c2c1	D1 antagonist -33.8
Cc1cccc(-n2ncc3c(NC4CCCCC4)ncnc32)c1	none
CCSc1nnc(NC(=O)C2C3CCC(C3)C2C(=O)O)s1 (stereo unspecified)	none
COc1ccc(C(CC(=O)NCc2ccc(Cl)cc2)N2Cc3ccccc3C2=O)cc1OC (stereo unspecified)	none
CN(C)c1ccc(C(CNC(=O)c2c(F)cccc2Cl)N2CCOCC2)cc1 (stereo unspecified)	none
OC(CNC1Cc2ccccc2C1)COc1ccc(Cl)cc1 (stereo unspecified)	D1 ag 40
CCOc1cccc2sc(N(CCCN(C)C)C(=O)c3ccc(S(=O)(=O)N(CC)Cc4ccccc4)cc3)nc12	D1 ag 33, D1 antagonist -45
Cc1ccc(-n2nnc(-c3nsc(NC(=O)c4ccc(C)c(C)c4)n3)c2C)cc1	none
CN1CCN(NC(=O)Nc2cccc(Cl)c2Cl)CC1	none
CN1CCN(S(=O)(=O)c2ccc(N(C)Cc3ccc(OC(F)F)cc3)c([N+](=O)[O-])c2)CC1	D1 antagonist -39.2
CCOC(=O)C1CCCN(c2ncnc3c2cnn3-c2ccc(C)c(Cl)c2)C1 (stereo unspecified)	D1 antagonist -34
O=S(=O)(Nc1cccc2cccnc12)C1CC1	none
Cc1ccc(CCNC(=O)c2ccc3[nH]c(C)c(C)c3c2)cc1	D1 antagonist -44.1
O=C(CCNC(=O)c1ccccc1)Oc1ccc([N+](=O)[O-])cc1	D1 antagonist -46
COc1ccc(OC(C)C(=O)Nc2cccc(OC)c2)cc1 (stereo unspecified)	none
O=C(Cn1c(=O)c2ccccc2n(CC(=O)Nc2ccc(F)cc2F)c1=O)NCCc1ccccc1	none
CCc1cccc(NC(=O)Cn2c(=O)n(-c3cccc(Cl)c3)c(=O)c3c2c2cc(C)ccc2n3C)c1	none
Fc1ccccc1CNc1nc(-c2cccnc2)nc2ccccc12	D1 antagonist -59.7 (no result: D1 potentiator)
COc1ccc(C(CCNCc2ccc(N(C)C)cc2)c2ccccc2)cc1 (stereo unspecified)	none
Cc1ccc(C(=O)C(C)OC(=O)CCN=C2NS(=O)(=O)c3ccccc32)cc1 (stereo unspecified)	D1 antagonist -39
Nc1ccc(Sc2cc(Cl)nc(N)n2)cc1	none
O=C(CNC(=O)c1ccc(Cl)cc1)OC(C(=O)Nc1cc(C(F)(F)F)ccc1Cl)c1ccccc1 (stereo unspecified)	none
CCCCN(C)CC(O)Cn1cc(/C=C/C(=O)c2ccc(C)cc2)c2ccccc21 (stereo unspecified)	D1 ag 33.1
COC(=O)C1=CO[C@@H](C)[C@H]2CN3CCc4c([nH]c5ccccc45)[C@@H]3C[C@H]12	D1 antagonist -52
O=S(=O)(Cc1ccc(Cl)cc1)N1CCCCCC1	none
CCOC(=O)N1CCc2c(sc3c2c(=O)n(-c2ccc(F)cc2)c(=O)n3CC(=O)c2ccccc2)C1	none
CN1CCN(c2ccc(NC(=O)Cc3ccccc3)cc2)CC1	D1 antagonist -39.5
c1coc(CNC2CCCCC2)c1	none
COc1ccc(-c2nnnn2C)cc1S(=O)(=O)NCc1ccccc1	D1 antagonist -55.3
Cc1cccc(Cn2cc(S(=O)(=O)c3cccc(Cl)c3)c(=O)c3cc(F)c(N4CCOCC4)cc32)c1	none
COc1ccc(N2CCN(C(=O)Cn3nc(Cc4cccnc4)c4ccccc4c3=O)CC2)cc1	none
CCOC(=O)C1=C(c2ccccc2)N=c2s/c(=C\c3ccco3)c(=O)n2C1c1cccs1 (stereo unspecified)	none
Cc1cccc(CCNC(=O)C2CCN(c3nc4ccccc4nc3C(F)(F)F)CC2)c1	none
CCN(CC(=O)Nc1ccccc1OC)C(=O)CCc1ccccc1	TRHR PAM 39
CCOc1cc(CNCCO)cc(Br)c1OCc1ccccc1Cl	D1 ag 68
O=S(=O)(c1ccccc1)c1nnn2c1nc(NC1CCCCC1)c1sccc12	none
CCN(CC(=O)Nc1cccc(F)c1)Cc1nc2ccccc2c(=O)[nH]1	none
CN1CCc2ccccc2Cc2[nH]c3ccccc3c2CC1	D1 antagonist -107
Cc1ccc2occ(CC(=O)Nc3ccc(Cl)c(C(F)(F)F)c3)c2c1	D1 antagonist -31
Cc1ccc2nc(-c3cc(-c4ccccc4)no3)cn2c1	D1 antagonist -53
N#C/C(=C(/O)c1cccc(F)c1)c1nc2ccccc2s1	D1 antagonist -35
COc1ccc(C2C=C(c3ccc(C)cc3)Nc3c(C(=O)Nc4ccccc4)cnn32)cc1 (stereo unspecified)	none
CCc1ccc(NS(=O)(=O)c2cc(-c3cnc(C4CC4)o3)ccc2C)cc1	none
c1ccc(-c2nc(N3CCCCC3)nc3ccccc23)cc1	none
CCC(=O)c1c[nH]c(C(=O)N2CCN(c3ccccc3)CC2)c1	none
CCN1CCN(c2ccc(NC(=O)c3ccc(Br)o3)cc2)CC1	TRHR PAM 33
Cc1c(NC(=O)c2ccccc2F)cccc1-c1nc2cccnc2s1	D1 antagonist -79.5

Compound activity (PubChem)
